For some assays here: Measured potencies and affinities stand elsewhere.
Tests used:
Set-up in all cases: scale not given: direction of the effect not stated beside the values
[1] = biological target: Protein translocase subunit SecA (Escherichia coli (strain K12)) (UniProt P10408); assay: Assay to Identify E. coli SecA ATPase Inhibitors; assay type: functional; details: 30 µM
[2] = biological target: T1, Ubiquitin-activating enzyme e1, putative (Leishmania donovani (strain BPK282A1)) (UniProt E9BSI1); assay: Leishmania donovani Ubiquitin Activating Enzyme (LdE1); assay type: functional; details: 30 µM
T1 sequence (whole entry): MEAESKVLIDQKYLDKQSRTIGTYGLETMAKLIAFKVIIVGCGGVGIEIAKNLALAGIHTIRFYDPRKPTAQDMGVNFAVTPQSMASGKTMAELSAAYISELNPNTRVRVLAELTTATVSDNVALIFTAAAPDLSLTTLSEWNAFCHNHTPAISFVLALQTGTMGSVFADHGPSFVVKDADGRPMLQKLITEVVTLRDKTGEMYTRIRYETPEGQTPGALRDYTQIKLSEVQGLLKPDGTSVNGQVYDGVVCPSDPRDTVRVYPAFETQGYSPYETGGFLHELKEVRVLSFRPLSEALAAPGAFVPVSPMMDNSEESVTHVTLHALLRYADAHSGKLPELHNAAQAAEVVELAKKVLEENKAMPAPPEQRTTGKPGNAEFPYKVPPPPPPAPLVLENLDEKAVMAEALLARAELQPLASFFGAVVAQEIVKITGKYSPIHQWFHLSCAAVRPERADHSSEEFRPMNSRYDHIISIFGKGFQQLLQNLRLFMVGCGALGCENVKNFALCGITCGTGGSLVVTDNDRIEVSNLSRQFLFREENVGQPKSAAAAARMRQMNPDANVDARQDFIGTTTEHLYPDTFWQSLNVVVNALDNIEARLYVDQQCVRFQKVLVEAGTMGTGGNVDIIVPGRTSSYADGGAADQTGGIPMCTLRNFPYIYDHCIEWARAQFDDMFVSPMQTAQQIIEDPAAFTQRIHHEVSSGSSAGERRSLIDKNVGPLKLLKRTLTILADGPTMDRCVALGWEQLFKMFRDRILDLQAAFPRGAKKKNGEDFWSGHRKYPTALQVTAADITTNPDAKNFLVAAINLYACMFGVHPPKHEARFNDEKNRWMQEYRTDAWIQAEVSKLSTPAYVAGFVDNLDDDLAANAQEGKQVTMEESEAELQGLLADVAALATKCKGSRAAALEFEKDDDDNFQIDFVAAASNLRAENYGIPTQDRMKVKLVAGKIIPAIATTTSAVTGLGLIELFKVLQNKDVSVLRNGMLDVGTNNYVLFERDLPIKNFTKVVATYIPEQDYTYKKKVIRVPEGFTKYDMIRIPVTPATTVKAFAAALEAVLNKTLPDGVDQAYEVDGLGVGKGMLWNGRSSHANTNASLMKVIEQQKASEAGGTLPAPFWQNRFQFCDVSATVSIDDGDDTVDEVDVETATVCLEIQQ

[3] = biological target: AMP-activated protein kinase, AMPK (Homo sapiens) (UniProt P54646+O43741+P54619+Q9UGJ0+Q9Y478+Q13131+Q9UGI9); assay: AMP-dependent Kinase enzyme assay. An in vitro enzyme assay that detects ADP turnover that is directly proportional to AMPK activity. This uses naive AMPK that is activated during the assay with MK-8722; assay type: functional; details: 30 µM
[4] = biological target: Sialic acid-binding Ig-like lectin 9 (Homo sapiens) (UniProt Q9Y336); assay: Hs-Siglec9 ALPHAscreen SOP 20170721; details: 10 µM
Sequence of Sialic acid-binding Ig-like lectin 9 (Homo sapiens) (Q9Y336 whole entry): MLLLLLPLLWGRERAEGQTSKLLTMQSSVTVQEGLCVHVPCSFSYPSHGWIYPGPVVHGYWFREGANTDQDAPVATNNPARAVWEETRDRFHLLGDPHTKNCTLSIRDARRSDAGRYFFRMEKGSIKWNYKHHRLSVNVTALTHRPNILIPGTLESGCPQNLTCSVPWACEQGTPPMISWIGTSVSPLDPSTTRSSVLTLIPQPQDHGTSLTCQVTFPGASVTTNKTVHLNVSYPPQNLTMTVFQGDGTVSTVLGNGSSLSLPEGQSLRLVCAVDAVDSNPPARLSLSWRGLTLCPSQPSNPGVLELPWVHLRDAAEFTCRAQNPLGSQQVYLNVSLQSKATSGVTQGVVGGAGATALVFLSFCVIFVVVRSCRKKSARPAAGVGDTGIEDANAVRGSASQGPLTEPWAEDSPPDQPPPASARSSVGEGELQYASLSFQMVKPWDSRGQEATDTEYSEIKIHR

Trypanosoma cruzi = assay: Trypanosoma cruzi phosphomannomutase and mannose-1-phosphate guanylyltransferase assay; assay type: functional; details: 10 µM
[5] = biological target: T2, Arginase-2, mitochondrial (Homo sapiens) (UniProt P78540); assay: in vitro enzyme assay to detect the production of urea directly proportional to the activity of Arginase II; assay type: functional; details: 33.3 µM; also: in the data most compounds retested in dose-response had high values
T2 sequence (whole entry): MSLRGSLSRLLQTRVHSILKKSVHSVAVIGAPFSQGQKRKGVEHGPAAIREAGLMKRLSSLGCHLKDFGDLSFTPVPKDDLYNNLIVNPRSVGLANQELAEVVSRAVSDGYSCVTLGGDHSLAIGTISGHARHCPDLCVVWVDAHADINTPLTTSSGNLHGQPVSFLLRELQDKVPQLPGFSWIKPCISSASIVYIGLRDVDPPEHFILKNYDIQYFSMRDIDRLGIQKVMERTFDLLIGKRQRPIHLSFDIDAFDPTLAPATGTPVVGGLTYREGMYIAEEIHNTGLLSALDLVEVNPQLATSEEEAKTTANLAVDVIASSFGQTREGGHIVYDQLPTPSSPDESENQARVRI

[6] = biological target: T3, Proteasome subunit beta (Trypanosoma cruzi) (UniProt O96673); assay: Trypanosoma cruzi proteasome chymotrypsin-like activity (TcProtChymo) assay.; also: in the data most compounds retested in dose-response had high values; assay type: functional; details: 9.37 µM
T3 sequence (whole entry): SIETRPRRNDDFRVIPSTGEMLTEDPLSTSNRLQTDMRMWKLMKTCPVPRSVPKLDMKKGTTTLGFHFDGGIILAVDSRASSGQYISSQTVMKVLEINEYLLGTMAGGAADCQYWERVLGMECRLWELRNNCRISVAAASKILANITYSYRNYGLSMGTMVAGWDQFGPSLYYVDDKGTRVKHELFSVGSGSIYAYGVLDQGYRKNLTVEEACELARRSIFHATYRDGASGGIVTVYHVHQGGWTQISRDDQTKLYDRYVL

Homo sapiens = species on record: Homo sapiens; assay: To identify inhibition of the IFN signalling (Jak-Stat) pathway via expression of an eGFP reporter gene under the control of an IFN-stimulated response element (ISRE) containing MxA promoter.; assay type: functional; details: 30 µM
[7] = biological target: T4, Tyrosyl-tRNA synthetase, putative (Trypanosoma cruzi (strain CL Brener)) (UniProt Q4DSP6); assay: Trypanosoma cruzi tyrosyl tRNA synthetase (TcYRS) _High Tyrosine SOP; assay type: functional; details: 30 µM; also: in the data most compounds retested in dose-response had high values
T4 sequence (whole entry): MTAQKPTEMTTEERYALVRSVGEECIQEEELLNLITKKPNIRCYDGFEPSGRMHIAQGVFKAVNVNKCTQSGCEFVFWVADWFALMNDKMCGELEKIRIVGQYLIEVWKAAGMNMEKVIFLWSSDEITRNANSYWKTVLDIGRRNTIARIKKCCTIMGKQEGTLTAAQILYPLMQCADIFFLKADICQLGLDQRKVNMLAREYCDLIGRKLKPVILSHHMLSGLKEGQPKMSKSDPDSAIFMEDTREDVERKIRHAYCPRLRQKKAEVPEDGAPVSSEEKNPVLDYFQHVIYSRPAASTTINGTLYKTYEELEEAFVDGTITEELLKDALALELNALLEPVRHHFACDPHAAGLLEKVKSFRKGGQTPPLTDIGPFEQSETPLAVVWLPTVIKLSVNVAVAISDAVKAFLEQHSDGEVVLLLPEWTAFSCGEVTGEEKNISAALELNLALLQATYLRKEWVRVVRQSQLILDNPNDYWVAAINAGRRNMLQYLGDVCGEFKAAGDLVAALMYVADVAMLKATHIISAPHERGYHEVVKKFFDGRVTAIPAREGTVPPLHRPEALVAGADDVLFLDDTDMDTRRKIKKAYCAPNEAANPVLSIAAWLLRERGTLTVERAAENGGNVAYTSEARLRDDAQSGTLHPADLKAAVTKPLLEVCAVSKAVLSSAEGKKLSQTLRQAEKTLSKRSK

[8] = biological target: T4, Tyrosyl-tRNA synthetase, putative (Trypanosoma cruzi (strain CL Brener)); assay: Trypanosoma cruzi tyrosyl tRNA synthetase (TcYRS) SOP; assay type: functional; details: 30 µM
[9] = biological target: Chromo domain-containing protein 1 (Saccharomyces cerevisiae (strain ATCC 204508 / S288c) (Baker's yeast)) (UniProt P32657); assay: ScCHD-1 Enzyme Inhibition Assay; assay type: functional; details: 30 µM; also: in the data most compounds retested in dose-response had high values
Sequence of Chromo domain-containing protein 1 (Saccharomyces cerevisiae (strain ATCC 204508 / S288c) (Baker's yeast)) (P32657 whole entry, the tested form may be a part): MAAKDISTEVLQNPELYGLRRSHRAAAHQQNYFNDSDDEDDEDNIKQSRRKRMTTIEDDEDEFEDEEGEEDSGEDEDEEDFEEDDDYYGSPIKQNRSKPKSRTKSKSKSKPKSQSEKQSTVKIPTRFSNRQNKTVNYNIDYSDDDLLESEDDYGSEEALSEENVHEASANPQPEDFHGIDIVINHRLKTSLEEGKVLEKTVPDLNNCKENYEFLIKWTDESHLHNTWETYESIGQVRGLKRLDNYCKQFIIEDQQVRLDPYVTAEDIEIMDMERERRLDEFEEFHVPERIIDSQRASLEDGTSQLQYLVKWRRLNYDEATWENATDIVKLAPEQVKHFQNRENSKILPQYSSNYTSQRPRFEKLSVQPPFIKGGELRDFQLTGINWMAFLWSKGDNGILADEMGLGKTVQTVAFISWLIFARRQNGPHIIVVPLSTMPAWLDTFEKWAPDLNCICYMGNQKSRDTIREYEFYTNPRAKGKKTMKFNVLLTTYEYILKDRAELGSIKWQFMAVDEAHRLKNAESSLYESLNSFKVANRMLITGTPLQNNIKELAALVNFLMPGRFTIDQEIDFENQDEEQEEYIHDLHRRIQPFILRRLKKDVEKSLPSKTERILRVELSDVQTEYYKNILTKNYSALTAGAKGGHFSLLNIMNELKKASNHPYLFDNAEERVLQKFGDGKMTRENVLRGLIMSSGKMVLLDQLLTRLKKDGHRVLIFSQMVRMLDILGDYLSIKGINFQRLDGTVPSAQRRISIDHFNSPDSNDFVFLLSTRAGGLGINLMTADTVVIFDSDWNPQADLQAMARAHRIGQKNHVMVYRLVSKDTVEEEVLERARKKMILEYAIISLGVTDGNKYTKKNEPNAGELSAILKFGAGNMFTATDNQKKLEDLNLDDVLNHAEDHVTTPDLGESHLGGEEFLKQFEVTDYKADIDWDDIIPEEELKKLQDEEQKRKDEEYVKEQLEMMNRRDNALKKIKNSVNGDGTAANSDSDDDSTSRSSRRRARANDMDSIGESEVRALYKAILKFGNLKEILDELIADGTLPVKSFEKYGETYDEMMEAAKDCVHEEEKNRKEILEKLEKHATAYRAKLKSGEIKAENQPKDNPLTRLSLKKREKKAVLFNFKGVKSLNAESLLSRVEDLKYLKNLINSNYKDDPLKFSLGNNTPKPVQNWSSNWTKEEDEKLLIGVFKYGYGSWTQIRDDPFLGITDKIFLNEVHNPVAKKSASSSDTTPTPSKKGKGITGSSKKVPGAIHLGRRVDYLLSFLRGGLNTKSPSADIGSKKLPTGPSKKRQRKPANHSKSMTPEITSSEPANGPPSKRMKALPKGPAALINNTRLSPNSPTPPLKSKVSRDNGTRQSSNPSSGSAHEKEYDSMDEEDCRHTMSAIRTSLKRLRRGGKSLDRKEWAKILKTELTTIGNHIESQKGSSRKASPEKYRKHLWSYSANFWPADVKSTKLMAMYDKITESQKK

Sequence of Protein translocase subunit SecA (Escherichia coli (strain K12)) (P10408 whole entry): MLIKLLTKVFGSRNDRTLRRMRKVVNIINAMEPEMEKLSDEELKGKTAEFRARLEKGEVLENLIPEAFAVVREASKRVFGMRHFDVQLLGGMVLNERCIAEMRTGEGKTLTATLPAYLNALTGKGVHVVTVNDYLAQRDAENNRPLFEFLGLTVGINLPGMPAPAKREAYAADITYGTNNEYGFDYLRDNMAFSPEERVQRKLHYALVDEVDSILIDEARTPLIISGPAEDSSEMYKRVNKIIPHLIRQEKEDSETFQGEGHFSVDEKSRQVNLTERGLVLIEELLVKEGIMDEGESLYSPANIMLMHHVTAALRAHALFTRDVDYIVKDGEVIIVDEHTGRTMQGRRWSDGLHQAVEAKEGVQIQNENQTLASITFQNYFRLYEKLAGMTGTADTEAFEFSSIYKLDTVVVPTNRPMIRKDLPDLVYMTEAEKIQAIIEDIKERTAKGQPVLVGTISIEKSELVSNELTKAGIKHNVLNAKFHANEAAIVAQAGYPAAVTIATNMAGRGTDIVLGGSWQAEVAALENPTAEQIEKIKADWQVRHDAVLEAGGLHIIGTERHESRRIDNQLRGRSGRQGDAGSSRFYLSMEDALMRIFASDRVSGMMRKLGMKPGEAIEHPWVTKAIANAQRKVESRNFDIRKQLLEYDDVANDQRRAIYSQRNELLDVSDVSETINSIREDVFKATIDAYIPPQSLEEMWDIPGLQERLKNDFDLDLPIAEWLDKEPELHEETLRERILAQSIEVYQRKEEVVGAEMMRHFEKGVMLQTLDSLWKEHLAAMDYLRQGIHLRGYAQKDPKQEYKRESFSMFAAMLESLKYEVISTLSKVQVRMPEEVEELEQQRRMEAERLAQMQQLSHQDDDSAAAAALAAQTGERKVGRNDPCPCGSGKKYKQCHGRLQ

| Compound | Percent Effect [1] | Percent Effect [2] | Percent Effect [3] | Percent Effect [4] | Percent Effect (Trypanosoma cruzi) | Percent Effect [5] | Percent Effect [6] | Percent Effect (Homo sapiens) | Percent Effect [7] | Percent Effect [8] | Percent Effect [9] |
| --- | --- | --- | --- | --- | --- | --- | --- | --- | --- | --- | --- |
| CCC1=N[C@@]2(CC[C@@H]3CN(C(=O)Nc4ccc(F)cc4)C[C@@H]32)C(=O)N1 | -5.91% | 5.41% | -0.761% | -2.41% | 7.42% | -2.5% | 13.1% | -26.3% | 7.92% | 8.54% | -6.29% |
| O=C(CN1CCCC(Cn2cncn2)C1)NCc1ccco1 (stereo not given) | -2.6% | 0% | -4.08% | -5% | -8.12% | 8.27% | 7.87% | 6.12% | 1.48% | -1.24% | 4.31% |
| c1cnc(-c2nc(CN3CCCC(Cn4cncn4)C3)cs2)nc1 (stereo not given) | -3.67% | 8.11% | -6.35% | 6.78% | -4.81% | -0.802% | 11% | 10.9% | 6.4% | 6.17% | -4.11% |
| COCC(=O)N1CCC2(CC1)COCCN2CCN(C)C | 0.864% | -5.33% | -0.00705% | 4.73% | -1.93% | -50% | 0.342% | -11.3% | 3.12% | -5% | 0.531% |
| NC(=O)N1CC[C@H](O)[C@@H]1Cc1cccnc1 | -2.51% | 2.7% | 6.84% | -5.75% | -9.48% | 4.78% | 24% | 5.65% | 0% | 7.69% | -2.76% |
| CC(=O)Nc1nc(C(=O)N2CCCC2c2noc(C)n2)cs1 (stereo not given) | -6.47% | -5.2% | 10.4% | -6.87% | -7.12% | 2.13% | -2.2% | 22.6% | -1.94% | -17.1% | -6.82% |
| COc1ccc(-n2ccc(C(=O)N3CCN(C)CC3C)n2)cc1 (stereo not given) | -5.91% | 10.4% | 5.54% | 7.32% | 0.374% | -0.712% | -0.676% | 3.45% | 8.74% | 14.6% | -5.54% |
| Cn1ccnc1CN1CCC2(CC1)CN(CC1CC1)C(=O)CO2 | -1.66% | 0% | 7.96% | -0.145% | -0.296% | -1.94% | 0.522% | 12.5% | 4.23% | 8.97% | 90.8% |
| O=C(c1ccoc1)N1CC[C@@H]2O[C@H](COCc3ccccn3)CC[C@@H]21 | 4.07% | 8.11% | 2.6% | -13.6% | -3.42% | 2.87% | 21.4% | 7.99% | 2.16% | 10.3% | -3.84% |
| Cc1nc(C)n(C2CCCN(C(=O)c3ccc(NC4CC4)nc3)C2)n1 (stereo not given) | -2.93% | -5.41% | 2.71% | 10.3% | 2.14% | -4.25% | -3.77% | 8.24% | 1.98% | 6.1% | 4.04% |
